The text below walks through data of ChEMBL document CHEMBL1961873, “Compounds: GSK PKIS; Assays: Nanosyn kinase panel” (2012).

As a reminder, the inhibition is the drop in the measured response relative to a control, in per cent.

Assay [1] has as its target Fibroblast growth factor receptor 4 (Homo sapiens) (UniProt P22455). To be noted: at 1 µM.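 Further: reported figure is the averaged percent inhibition of FGFR4, from the GSK PKIS kinase screening panel.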
The target of assay [2] is Tyrosine-protein kinase Fgr (Homo sapiens) (UniProt P09769). To be noted: at 0.1 µM.
Chain of Tyrosine-protein kinase Fgr (Homo sapiens) (P09769 2-529 limits assumed): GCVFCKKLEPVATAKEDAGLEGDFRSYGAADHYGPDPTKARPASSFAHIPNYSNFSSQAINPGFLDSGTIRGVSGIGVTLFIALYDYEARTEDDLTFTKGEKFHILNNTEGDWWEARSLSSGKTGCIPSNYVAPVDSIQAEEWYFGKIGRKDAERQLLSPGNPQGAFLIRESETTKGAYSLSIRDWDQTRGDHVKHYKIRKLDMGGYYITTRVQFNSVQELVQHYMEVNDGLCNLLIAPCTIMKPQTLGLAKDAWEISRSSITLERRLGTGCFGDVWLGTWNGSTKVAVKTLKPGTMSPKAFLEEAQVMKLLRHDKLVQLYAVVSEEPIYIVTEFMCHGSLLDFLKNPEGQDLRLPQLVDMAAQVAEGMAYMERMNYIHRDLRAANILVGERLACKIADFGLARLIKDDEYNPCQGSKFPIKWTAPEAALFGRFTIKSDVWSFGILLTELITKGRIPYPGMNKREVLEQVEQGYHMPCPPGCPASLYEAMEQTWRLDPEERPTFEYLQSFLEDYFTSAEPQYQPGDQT
For assay [3] the target is unchanged. To be noted: at 1 µM.
Assay [4] has as its target Vascular endothelial growth factor receptor 1 (Homo sapiens) (UniProt P17948). To be noted: at 0.1 µM.
The target is the same in assay [5]. To be noted: at 1 µM.
Assay [6] has as its target Receptor-type tyrosine-protein kinase FLT3 (Homo sapiens) (UniProt P36888). To be noted: at 0.1 µM.
Assay [7] shares this target. To be noted: at 1 µM.
Assay [8] relates to T1, Receptor-type tyrosine-protein kinase FLT3 (Homo sapiens), P36888 [D835Y].
T1 sequence (whole entry): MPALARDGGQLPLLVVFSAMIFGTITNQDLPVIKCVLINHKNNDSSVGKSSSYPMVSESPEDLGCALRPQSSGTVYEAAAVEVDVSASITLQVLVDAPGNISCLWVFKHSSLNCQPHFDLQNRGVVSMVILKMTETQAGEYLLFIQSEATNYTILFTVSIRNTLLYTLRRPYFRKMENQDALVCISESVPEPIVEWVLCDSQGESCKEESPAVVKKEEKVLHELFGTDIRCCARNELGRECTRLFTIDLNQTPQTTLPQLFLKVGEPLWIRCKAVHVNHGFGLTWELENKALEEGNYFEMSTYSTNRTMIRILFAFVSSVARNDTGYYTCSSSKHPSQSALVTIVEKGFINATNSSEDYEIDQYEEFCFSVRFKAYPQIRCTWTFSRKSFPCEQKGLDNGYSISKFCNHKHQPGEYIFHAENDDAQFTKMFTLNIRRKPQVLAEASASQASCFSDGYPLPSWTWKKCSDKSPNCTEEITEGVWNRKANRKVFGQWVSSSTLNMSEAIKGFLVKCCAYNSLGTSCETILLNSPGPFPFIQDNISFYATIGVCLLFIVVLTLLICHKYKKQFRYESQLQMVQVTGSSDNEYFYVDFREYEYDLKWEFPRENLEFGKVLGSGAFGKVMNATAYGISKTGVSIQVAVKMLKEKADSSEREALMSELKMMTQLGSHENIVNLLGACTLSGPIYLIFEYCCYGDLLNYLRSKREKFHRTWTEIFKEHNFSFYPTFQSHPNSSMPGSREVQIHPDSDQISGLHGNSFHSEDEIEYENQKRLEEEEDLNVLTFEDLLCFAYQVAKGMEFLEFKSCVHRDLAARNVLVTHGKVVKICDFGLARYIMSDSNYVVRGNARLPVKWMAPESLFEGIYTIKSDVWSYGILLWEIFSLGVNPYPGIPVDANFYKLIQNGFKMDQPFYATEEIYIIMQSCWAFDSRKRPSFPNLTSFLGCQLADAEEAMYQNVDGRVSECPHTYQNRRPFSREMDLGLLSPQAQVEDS
To be noted: at 0.1 µM.

Assay [9] addresses Non-receptor tyrosine-protein kinase TYK2 (Homo sapiens) (UniProt P29597). To be noted: at 1 µM.
For assay [10], the target named is T2, Tyrosine-protein kinase receptor TYRO3 (Homo sapiens) (UniProt Q06418).
T2 sequence (whole entry): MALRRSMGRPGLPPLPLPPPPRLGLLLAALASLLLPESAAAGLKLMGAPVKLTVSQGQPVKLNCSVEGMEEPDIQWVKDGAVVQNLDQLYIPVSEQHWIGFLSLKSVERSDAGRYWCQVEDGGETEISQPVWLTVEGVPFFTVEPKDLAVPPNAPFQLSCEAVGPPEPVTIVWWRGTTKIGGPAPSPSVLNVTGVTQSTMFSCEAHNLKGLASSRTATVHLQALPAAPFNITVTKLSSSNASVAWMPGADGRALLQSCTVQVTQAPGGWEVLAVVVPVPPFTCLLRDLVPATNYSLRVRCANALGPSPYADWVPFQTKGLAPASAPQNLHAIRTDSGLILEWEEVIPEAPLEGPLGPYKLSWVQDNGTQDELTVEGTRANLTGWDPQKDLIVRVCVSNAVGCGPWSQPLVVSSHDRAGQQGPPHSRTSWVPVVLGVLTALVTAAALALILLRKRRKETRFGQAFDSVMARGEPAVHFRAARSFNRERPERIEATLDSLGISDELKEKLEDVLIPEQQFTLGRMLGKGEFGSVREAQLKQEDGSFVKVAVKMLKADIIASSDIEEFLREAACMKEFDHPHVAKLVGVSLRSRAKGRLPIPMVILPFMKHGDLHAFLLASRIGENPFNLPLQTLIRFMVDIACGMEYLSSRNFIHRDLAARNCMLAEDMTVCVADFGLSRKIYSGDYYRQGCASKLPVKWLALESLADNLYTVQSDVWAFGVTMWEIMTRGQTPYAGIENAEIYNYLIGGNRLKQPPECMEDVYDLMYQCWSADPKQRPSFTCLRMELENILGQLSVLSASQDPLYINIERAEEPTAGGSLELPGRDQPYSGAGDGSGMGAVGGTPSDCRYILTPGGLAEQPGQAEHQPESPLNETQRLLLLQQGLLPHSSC
To be noted: at 0.1 µM.

Assay [11] concerns the target T2, Tyrosine-protein kinase receptor TYRO3 (Homo sapiens). To be noted: at 1 µM.
In assay [12] the target is Tyrosine-protein kinase Yes (Homo sapiens) (UniProt P07947). To be noted: at 0.1 µM.
Chain of Tyrosine-protein kinase Yes (Homo sapiens) (P07947 2-543 limits assumed): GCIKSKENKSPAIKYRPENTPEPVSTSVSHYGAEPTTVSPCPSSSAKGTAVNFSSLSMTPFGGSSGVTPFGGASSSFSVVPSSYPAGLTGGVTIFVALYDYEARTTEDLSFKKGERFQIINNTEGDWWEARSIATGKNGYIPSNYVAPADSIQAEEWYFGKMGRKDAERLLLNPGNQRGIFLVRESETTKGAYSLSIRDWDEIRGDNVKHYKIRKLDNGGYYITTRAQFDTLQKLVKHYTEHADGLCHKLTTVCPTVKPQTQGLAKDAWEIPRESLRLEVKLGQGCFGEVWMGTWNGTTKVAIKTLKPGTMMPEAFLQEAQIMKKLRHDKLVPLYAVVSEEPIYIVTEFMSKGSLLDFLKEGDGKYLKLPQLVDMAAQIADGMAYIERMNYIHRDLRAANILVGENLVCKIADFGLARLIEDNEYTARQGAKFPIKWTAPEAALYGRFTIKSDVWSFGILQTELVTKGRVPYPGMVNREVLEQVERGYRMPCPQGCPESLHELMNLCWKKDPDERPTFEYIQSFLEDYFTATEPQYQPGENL
Assay [13] shares this target. To be noted: at 1 µM.
In assay [14] the target is T3, Tyrosine-protein kinase ZAP-70 (Homo sapiens) (UniProt P43403).
T3 sequence (whole entry): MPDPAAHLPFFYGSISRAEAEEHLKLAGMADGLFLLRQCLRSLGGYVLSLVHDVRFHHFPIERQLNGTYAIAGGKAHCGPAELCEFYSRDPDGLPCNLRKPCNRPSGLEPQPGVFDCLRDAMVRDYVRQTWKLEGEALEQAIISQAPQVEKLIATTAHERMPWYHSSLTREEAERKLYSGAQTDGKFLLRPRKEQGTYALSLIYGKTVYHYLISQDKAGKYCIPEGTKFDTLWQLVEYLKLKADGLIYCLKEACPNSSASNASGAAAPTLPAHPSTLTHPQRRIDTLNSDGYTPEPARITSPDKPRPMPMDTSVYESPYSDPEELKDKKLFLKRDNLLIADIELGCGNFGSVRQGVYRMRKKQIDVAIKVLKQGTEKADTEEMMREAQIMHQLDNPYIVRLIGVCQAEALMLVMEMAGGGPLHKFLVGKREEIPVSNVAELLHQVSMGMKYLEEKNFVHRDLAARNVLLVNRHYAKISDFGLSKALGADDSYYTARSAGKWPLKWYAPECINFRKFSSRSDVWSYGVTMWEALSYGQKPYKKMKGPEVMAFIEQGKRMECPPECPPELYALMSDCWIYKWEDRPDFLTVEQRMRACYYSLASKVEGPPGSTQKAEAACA
To be noted: at 0.1 µM.

The target in assay [15] is T3, Tyrosine-protein kinase ZAP-70 (Homo sapiens). To be noted: at 1 µM.
Assay [16] concerns the target Serine/threonine-protein kinase B-raf (Homo sapiens) (UniProt P15056). To be noted: at 0.1 µM.
For assay [17] the target is unchanged. To be noted: at 1 µM.
Assay [18] relates to Serine/threonine-protein kinase B-raf (Homo sapiens), P15056 [V600E]. To be noted: at 0.1 µM.
Chain of Serine/threonine-protein kinase B-raf (Homo sapiens), P15056 [V600E] (P15056 whole entry V600E): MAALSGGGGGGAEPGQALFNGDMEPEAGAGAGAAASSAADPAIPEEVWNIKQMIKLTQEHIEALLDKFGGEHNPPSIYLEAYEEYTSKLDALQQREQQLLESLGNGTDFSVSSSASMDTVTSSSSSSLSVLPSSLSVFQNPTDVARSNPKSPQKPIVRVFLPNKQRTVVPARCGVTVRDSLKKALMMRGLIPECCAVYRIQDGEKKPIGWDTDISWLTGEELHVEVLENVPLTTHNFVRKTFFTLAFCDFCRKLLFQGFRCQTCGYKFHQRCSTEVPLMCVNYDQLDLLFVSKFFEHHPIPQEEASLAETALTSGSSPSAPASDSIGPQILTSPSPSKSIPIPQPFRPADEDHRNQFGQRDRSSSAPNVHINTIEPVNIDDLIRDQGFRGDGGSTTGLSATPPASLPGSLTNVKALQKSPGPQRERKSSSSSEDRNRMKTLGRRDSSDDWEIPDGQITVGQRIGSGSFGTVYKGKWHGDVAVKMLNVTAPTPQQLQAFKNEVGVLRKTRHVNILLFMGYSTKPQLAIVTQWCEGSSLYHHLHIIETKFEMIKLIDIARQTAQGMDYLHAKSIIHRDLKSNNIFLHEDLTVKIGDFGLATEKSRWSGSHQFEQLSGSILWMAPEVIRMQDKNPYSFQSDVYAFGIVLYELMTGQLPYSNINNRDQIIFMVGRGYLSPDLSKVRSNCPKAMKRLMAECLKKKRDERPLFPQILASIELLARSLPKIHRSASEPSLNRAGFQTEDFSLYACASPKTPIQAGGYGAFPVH
The test system is the same in assay [19]. To be noted: at 1 µM.
In assay [20] the target is RAF proto-oncogene serine/threonine-protein kinase (Homo sapiens) (UniProt P04049). To be noted: at 0.1 µM.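 Further: values are mean CRAF kinase inhibition from profiling of the GSK Published Kinase Inhibitor Set.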
Chain of RAF proto-oncogene serine/threonine-protein kinase (Homo sapiens) (P04049 whole entry): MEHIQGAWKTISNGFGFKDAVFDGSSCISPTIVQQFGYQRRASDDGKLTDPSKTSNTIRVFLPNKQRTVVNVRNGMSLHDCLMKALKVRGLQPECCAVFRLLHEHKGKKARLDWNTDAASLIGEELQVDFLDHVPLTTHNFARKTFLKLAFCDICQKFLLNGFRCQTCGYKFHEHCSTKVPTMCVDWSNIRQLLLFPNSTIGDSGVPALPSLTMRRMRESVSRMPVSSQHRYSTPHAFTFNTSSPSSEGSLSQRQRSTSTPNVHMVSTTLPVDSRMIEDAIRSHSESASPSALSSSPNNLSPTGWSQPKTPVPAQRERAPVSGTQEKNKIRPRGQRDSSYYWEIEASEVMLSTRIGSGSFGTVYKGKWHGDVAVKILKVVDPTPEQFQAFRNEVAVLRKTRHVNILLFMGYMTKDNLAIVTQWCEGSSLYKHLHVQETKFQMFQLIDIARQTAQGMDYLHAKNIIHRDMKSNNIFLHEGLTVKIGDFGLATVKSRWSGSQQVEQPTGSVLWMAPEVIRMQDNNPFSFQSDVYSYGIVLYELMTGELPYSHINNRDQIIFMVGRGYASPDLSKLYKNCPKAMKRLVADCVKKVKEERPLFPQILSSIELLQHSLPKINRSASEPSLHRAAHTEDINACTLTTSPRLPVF

Chain of Non-receptor tyrosine-protein kinase TYK2 (Homo sapiens) (P29597 whole entry): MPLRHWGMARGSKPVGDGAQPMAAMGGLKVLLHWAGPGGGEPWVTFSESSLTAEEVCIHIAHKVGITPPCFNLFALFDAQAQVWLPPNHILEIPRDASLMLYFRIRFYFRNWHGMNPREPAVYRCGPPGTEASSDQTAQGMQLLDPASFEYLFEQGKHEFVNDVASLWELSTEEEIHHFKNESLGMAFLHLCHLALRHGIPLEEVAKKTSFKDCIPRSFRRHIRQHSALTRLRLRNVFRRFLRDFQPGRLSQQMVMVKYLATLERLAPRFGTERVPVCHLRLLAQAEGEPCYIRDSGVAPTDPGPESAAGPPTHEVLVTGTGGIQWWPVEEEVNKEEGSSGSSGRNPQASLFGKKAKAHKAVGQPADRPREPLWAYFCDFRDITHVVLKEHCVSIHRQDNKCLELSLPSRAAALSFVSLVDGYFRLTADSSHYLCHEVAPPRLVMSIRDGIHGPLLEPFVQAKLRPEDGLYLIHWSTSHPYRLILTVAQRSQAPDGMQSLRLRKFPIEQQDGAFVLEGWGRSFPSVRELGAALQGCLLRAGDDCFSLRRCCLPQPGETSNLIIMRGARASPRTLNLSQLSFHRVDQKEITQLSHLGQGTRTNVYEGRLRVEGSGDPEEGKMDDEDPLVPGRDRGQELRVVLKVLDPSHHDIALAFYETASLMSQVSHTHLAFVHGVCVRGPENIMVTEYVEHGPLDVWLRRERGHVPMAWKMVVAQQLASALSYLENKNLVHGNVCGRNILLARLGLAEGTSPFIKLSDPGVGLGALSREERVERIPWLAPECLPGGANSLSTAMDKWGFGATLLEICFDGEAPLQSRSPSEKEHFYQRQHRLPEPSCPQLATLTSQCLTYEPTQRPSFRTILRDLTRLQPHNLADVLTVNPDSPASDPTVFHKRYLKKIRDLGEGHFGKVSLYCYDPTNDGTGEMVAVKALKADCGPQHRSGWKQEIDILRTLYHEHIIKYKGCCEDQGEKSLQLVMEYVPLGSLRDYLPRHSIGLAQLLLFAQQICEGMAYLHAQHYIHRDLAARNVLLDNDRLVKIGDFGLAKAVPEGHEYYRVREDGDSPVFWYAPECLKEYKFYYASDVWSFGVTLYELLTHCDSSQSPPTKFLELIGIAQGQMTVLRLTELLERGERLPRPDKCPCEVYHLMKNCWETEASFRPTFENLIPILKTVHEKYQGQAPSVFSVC
Chain of Serine/threonine-protein kinase B-raf (Homo sapiens) (P15056 whole entry): as the sequence (P15056 whole entry V600E) above, with E600V counted along it
Chain of Fibroblast growth factor receptor 4 (Homo sapiens) (P22455 22-802 limits assumed): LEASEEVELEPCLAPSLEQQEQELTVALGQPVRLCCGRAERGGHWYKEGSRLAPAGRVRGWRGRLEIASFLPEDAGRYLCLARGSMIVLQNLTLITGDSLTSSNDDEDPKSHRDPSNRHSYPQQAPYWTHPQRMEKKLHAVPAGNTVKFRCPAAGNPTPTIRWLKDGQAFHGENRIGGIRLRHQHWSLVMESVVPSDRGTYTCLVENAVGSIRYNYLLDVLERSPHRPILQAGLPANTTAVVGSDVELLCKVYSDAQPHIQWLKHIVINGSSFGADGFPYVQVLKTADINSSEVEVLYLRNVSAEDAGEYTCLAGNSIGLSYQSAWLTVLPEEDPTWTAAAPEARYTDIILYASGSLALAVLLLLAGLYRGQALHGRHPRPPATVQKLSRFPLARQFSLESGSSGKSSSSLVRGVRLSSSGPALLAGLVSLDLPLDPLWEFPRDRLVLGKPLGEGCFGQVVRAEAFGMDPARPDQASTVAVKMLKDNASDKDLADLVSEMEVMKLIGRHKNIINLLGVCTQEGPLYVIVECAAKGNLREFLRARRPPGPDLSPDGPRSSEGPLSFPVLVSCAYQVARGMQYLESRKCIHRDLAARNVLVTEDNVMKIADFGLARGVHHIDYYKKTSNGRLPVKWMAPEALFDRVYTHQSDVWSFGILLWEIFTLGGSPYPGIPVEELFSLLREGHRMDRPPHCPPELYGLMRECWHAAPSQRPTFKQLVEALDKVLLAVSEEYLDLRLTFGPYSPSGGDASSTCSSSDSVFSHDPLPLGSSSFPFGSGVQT

As to `COc1ccc2ncn(-c3cc(O[C@H](C)c4ccccc4Cl)c(C(N)=O)s3)c2c1`, the inhibition in [1] is -2.23%; in [2] it was 2.3%; in assay [3], 3.06%; in assay [4], 0.27%; in [5], 3.7%; in assay [6], -1.31%. Besides, the inhibition in [7] was 4.52%; in [8], 2.46%; in assay [9], -5.78%; in assay [10], 3.88%; in [11] it was 3.45%; in assay [12], 1.1%. Also, the inhibition in assay [13] is 0.5%; in [14] it was -4.58%; in assay [15], 0.58%; in assay [16] it was 5.68%; in assay [17], 4.96%; in [18], 3.17%. In addition, the inhibition in assay [19] was 3.29%; in assay [20] it was 0.5%.

As to `CN(C)CCOc1ccc(-c2cc(-c3ccc4c(c3)CCC4=NO)c(-c3ccncc3)o2)cc1`, the inhibition is -1.71% in assay [1]; 1.5% in assay [2]; 7.33% in [3]; -0.18% in [4]; -0.16% in [5]; -0.73% in [6]. Also, the inhibition was -1.89% in [7]; -7.59% in [8]; 0.1% in [9]; -0.87% in assay [10]; 2.92% in [11]; 2.18% in assay [12]. In addition, the inhibition is 9.45% in assay [13]; -2.95% in assay [14]; 0.13% in assay [15]; 48.5% in assay [16]; 85% in assay [17]; 56.3% in assay [18]. Also, the inhibition is 86.2% in [19] and -4.4% in assay [20].

Turning to `c1ccc(-c2n[nH]cc2-c2ccnc(-c3ccc(OCCN4CCOCC4)cc3)c2)nc1`, the inhibition is 4.93% in assay [1]; 4.14% in assay [2]; 6.86% in assay [3]; 3.88% in assay [4]; 15.6% in assay [5]; -2.01% in [6]. The inhibition in assay [7] was 1.37%; in [8], -0.15%; in assay [9], 1.87%; in [10], -0.18%; in assay [11], -0.82%; in assay [12], -1.99%. Also, the inhibition in assay [13] was 2.34%; in [14], 5%; in assay [15], 0.13%; in [16], -2.91%; in assay [17] it was -2.83%; in assay [18] it was -4.04%. Also, the inhibition in assay [19] was -1.12%; in [20], -0.28%.

Regarding `CCS(=O)(=O)c1ccc(OC)c(Nc2ncc(-c3cccc(-c4ccccc4F)c3)o2)c1`, the inhibition worked out at 16.3% in assay [1]; 11.9% in assay [2]; 52.1% in assay [3]; 24.9% in assay [4]; 68.4% in assay [5]; 6.25% in assay [6]. Also, the inhibition in assay [7] stood at 30%; in assay [8], 5.31%; in assay [9], 1.31%; in [10], 3.28%; in [11], 19.6%; in assay [12], 25.7%. In addition, the inhibition in assay [13] was 73%; in assay [14], 1.06%; in assay [15], -0.05%; in [16], 1.09%; in [17], 1.46%; in [18], 0.74%. For the same compound, the inhibition in assay [19] is 1.89%; in assay [20], -0.07%.

In the case of `Fc1ccc(-c2c(-c3ccncc3)nc3n2CCS3)cc1`, the inhibition came out at 0.11% in assay [1]; 2.37% in [2]; 2.64% in assay [3]; 0.25% in assay [4]; 1.28% in [5]; 0.81% in assay [6]. Besides, the inhibition in assay [7] is 1.71%; in assay [8], -1.87%; in assay [9], 0.83%; in [10] it was 1.94%; in assay [11], 1.69%; in assay [12], 2.78%. Also, the inhibition was 5.33% in assay [13]; 0.51% in assay [14]; -2.36% in assay [15]; 4.16% in assay [16]; 4.3% in assay [17]; 3.07% in assay [18]. Besides, the inhibition was determined as 4.28% in assay [19] and 2.08% in assay [20].

Turning to `Clc1ccc(CNc2nccc(-c3cnn4ncccc34)n2)cc1`, the inhibition in assay [1] is 1.27%; in assay [2], 3.59%; in [3] it was 4%; in [4] it was -1.24%; in assay [5], 6.44%; in [6] it was 1.16%. The inhibition was 1.79% in assay [7]; 2.77% in [8]; 1.83% in assay [9]; 1.5% in assay [10]; 2.27% in assay [11]; -0.37% in assay [12]. In addition, the inhibition in assay [13] is -1.15%; in assay [15], -0.35%; in assay [16] it was 0.05%; in [17] it was 3.64%; in assay [18], 0.12%; in assay [19], 2.83%. The inhibition in [20] was found to be 1.36%.

For `NC(=O)c1ccc(Oc2nccc(-c3c(-c4ccc(F)cc4)ncn3C3CCNCC3)n2)cc1`, the inhibition in assay [1] is 3.45%; in [2], 1.87%; in assay [3], 3.62%; in assay [4] it was 0.89%; in assay [5], -0.43%; in assay [6] it was 2.76%. Moreover, the inhibition is 4.78% in assay [7]; 0.27% in assay [8]; -4.56% in assay [9]; 2.41% in assay [10]; 4.62% in [11]; 4.3% in assay [12]. For the same compound, the inhibition in assay [13] is 4.13%; in [14] it was 2.59%; in [15], 4.42%; in assay [16], 7.51%; in [17] it was 10.8%; in [18], 4.69%. The inhibition was determined as 5.64% in assay [19] and 3.18% in assay [20].
